In PubChem BioAssay (NCATS):
Calls of active or inactive are those of the source. Unless noted, how the calls were made is not given here.

Columns and labels:
[1] = qHTS profiling of the MIPE4 collection as inhibitors of Plasmodium falciparum (3D7) proliferation (AID 743344);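 further: scaled between DMSO vehicle wells and 0.29 µM artemisinin as full inhibition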; conditions: P. falciparum 3D7 in erythrocytes, SYBR Green DNA fluorescence, 72 h; at 28.5 µM
In short: (§1)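 Parasite DNA was quantified by SYBR Green I fluorescence (ex 485, em 535 nm) after overnight lysis in saponin/Triton buffer at room temperature. Cultures at 0.3% parasitemia and 2.5% hematocrit were first exposed to compound for 72 h at 37 C; signals were normalised to artemisinin (0.29 uM) and vehicle wells.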

[2] = qHTS profiling of the MIPE4 collection as inhibitors of Plasmodium falciparum (DD2) proliferation (AID 743345); conditions: P. falciparum Dd2 in erythrocytes, SYBR Green DNA, 72 h; at 28.5 µM unless noted
In short: as §1

[3] = qHTS profiling of the MIPE4 collection as inhibitors of Plasmodium falciparum (DD2) proliferation (Rep 2) (AID 743346); conditions: P. falciparum Dd2 in erythrocytes, SYBR Green DNA, 72 h; at 28.5 µM
In short: as §1

[4] = qHTS profiling of the MIPE4 collection as inhibitors of Plasmodium falciparum (HB3) proliferation (AID 743347);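 further: plate controls were DMSO vehicle wells for no effect and artemisinin wells for full effect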; conditions: P. falciparum HB3 in erythrocytes, SYBR Green DNA, 72 h; at 28.5 µM
In short: as §1

[5] = High-throughput drug toxicity screening in the BPDCN cell line Gen2.2 (AID 1224824); conditions: Gen2.2 BPDCN cells; at 45.8 µM (top of the series);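 further: cells exposed to compounds for 48 h before reading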
In short: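 CellTiter-Glo luminescence read after 48 h compound exposure at 37 C defines viability; percent activity set with DMSO as 100% and bortezomib (9.2 uM final) as 0%. 500 exponentially growing cells per well, RPMI plus 10% FBS.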

[6] = High-throughput drug toxicity screening in the BPDCN cell line Cal-1 (AID 1224825); conditions: Cal-1 BPDCN cell viability, qHTS; at 45.8 µM (top of the series)
In short: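 Percent activity derived from CellTiter-Glo luminescence, scaling DMSO to 100% and 9.2 uM final bortezomib to 0%. BPDCN Cal-1 cells (500/well, RPMI plus 10% FBS) incubated with compounds 48 hours at 37C before reading.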

[7] = qHTS profiling for inhibitors of Plasmodium falciparum (DD2) proliferation (AID 743323); conditions: lower = more inhibition; at 28.7 µM (top of the series) unless noted
In short: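 1536-well qHTS; infected RBCs 0.3% parasitemia/2.5% Hct final; cpd 72 h 37 C 5% CO2; lysis buffer + SYBR Green I, o/n RT dark; FI 485/535; norm. to 0.29 uM artemisinin and DMSO, plate-stack corrected.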

[8] = qHTS profiling for inhibitors of Plasmodium falciparum (HB3) proliferation (AID 743324; active means well fitted curve in the direction sought with a large enough effect; inactive means no such curve, though single readings can be large or run the other way;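 further: 100% = DMSO vehicle wells and 0% = artemisinin-treated control wells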); conditions: Plasmodium falciparum HB3 blood-stage proliferation; at 28.7 µM (top of the series) unless noted
In short: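 SYBR Green fluorescence (485 ex/535 em) of lysed cultures, incubated overnight at room temperature in the dark, quantifies parasite DNA. Infected erythrocytes at 0.3% parasitemia and 2.5% hematocrit were exposed 72 h; values normalized to DMSO and 0.29 uM artemisinin controls.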

[9] = Immunotoxin (SS1P) sensitization/mitigation study. Vehicle arm (DMEM) (AID 1159513)

| Compound | parasite growth, % of DMSO control [1] [%] | parasite growth remaining, % of DMSO control (lower = more inhibition) [2] [%] | parasite growth, % of control (lower = inhibition) [3] [%] | growth, % of control [4] [%] | cell viability, % of control (lower = more cytotoxic) [5] [%] | viability (% of control) [6] [%] | activity, percent of control [7] [%] | remaining proliferation (% of control), lower = more inhibition [8] [%] | Potency [9] |
| --- | --- | --- | --- | --- | --- | --- | --- | --- | --- |
| COc1ccc(CC2NCCc3cc(OC)c(OC)cc32)cc1OC (centres undefined) | 85.9 | 85.6 | 55.8 | 90.4 | 150 | 102 |  |  |  |
| C=C1C[C@H]2[C@H]3CCC(=O)[C@@]3(C)CC[C@@H]2[C@@]2(C)C=CC(=O)C=C12 | 51.5 | 90.6 | 50.5 | 29 | 12.4 | 32.6 |  |  |  |
| CCc1c(C(=O)C(N)=O)c2c(OCC(=O)O)cccc2n1Cc1ccccc1 | 111 | 97.5 | 83.8 | 99.7 | 114 | 115 |  |  |  |
| O=C(O)c1ccc(O)c2ncc(N3CCOCC3)cc12 |  | 37 |  |  |  |  | 35.5 | 35.5 | inactive |
| CC[C@@]1(O)C(=O)OCc2c1cc1n(c2=O)Cc2cc3ccccc3nc2-1 | 15.1 | 12.9 | 19.3 | 5.89 | 4.89 | 3.88 |  |  |  |
| CC=C(C)C(=O)N[C@@H](c1ccccc1)[C@@H](O)C(=O)O[C@H]1C[C@@]2(O)[C@@H](OC(=O)c3ccccc3)[C@@H]3[C@]4(OC(C)=O)CO[C@@H]4C[C@H](O)[C@@]3(C)C(=O)[C@H](OC(C)=O)C(=C1C)C2(C)C | 4.24 | 14 | 15.6 | 6.33 | 47 | 19.1 |  |  |  |
| Cc1cnc(Nc2ccc(OCCN3CCCC3)cc2)nc1Nc1cccc(S(=O)(=O)NC(C)(C)C)c1 |  |  |  |  |  |  |  |  | inactive |
| c1ccc2c(CN3CCNCC3)cccc2c1 | 85.3 | 53.1 | 43.2 | 109 | 112 | 99 |  |  |  |
| CSCC[C@@H](NC(=O)[C@@H](Cc1ccccc1)NC(=O)CNC(=O)CNC(=O)[C@@H](N)Cc1ccc(O)cc1)C(=O)O | 92.2 | 49.8 | 89.9 | 99.5 | 140 | 134 |  |  |  |
| C[C@]12CC[C@@H]3[C@@H](CCC4=CC(=O)CC[C@@H]43)[C@@H]1CC[C@@H]2OC(=O)CCc1ccccc1 | 65.4 | 83 | 56.3 | 90.8 | 119 | 104 |  |  |  |
| CCN1CCN(C(=O)Cc2ccc(Nc3ncc(F)c(Nc4ccc(C(=O)Nc5ccccc5Cl)cc4)n3)cc2)CC1 | 6.35 | 7.02 | 14.2 | 7.73 | 2.73 | 2.31 |  |  |  |
